This excerpt belongs to a sample that is enriched for hits.
HIV RNase H inh-1 – inhibitors of HIV-1 reverse transcriptase RNase H; RT-RNase H RNA/DNA duplex cleavage, fluorescence; hit rate 1.9% among 65,000; inhibition, % at 10 µM; in the data active means inhibition above about 50%
HIV RNase H inh-2 – confirmation of HIV-1 reverse transcriptase RNase H inhibitors; shares compounds with HIV RNase H inh-1; Recombinant RT RNase H, fluorescent RNA/DNA duplex cleavage; hit rate 39% among 1,000; inhibition, % at 10 µM; AID 651; in the data active means inhibition above about 48%; inconclusive means no clear call, values can overlap the other calls
An asterisk follows results filed as active; u = inconclusive.

SMILES	HIV RNase H inh-1	others
CSc1nc(N(CCO)CCO)c2sc3nc(-c4ccco4)c4c(c3c2n1)CCC4	56*	HIV RNase H inh-2=16
Cn1c(SCC(=O)Nc2nccs2)nnc1-c1ccncc1	8
CCCCNC(=O)Nc1ccnn1C1CCCCC1	-4
Nc1nc(C(=O)N2CCOCC2)nn1S(=O)(=O)c1ccccc1	1
COc1ccc2[nH]c(=O)c(CN(Cc3ccc4c(c3)OCO4)C(C)=O)cc2c1	-16
Cc1occc1C(=O)Nc1cc(C(F)(F)F)ccc1Cl	-13
Cc1cc(NC(=O)CSc2nc(-c3ccco3)cc(C(F)(F)F)n2)no1	-3
O=S(=O)(c1ccc2c(c1)OCCO2)N1CCC(n2nnc3cc(F)ccc32)CC1	-2
CCCCN(CCCC)S(=O)(=O)c1ccc(C(=O)Nc2nnc(COC)o2)cc1	21
CCN1CCN(c2nc(SC)nc3sc4c(c23)CC(C)(C)OC4)CC1	-5
Cc1cc2oc(=O)cc(CN3CCC(C)CC3)c2c(C)c1Cl	-7
Cc1sc2nc(SCC(=O)NCc3ccco3)[nH]c(=O)c2c1C	-2
Cc1cccc(N2CCN(C(=O)COc3cc(=O)n(C)c4ccccc34)CC2C)c1 (centres undefined)	0
COc1ccc(CCNc2cc(=O)[nH]c(N)n2)cc1	2
COc1ccc(N(C(=O)Nc2ccc(Cl)cc2)C2=NCCC2)cc1	-28
COCCN1Cc2cccc(C(=O)NCc3cccnc3)c2C1=O	-5
COc1ccc(N2CCn3c2nc2c3c(=O)n(CCCc3ccccc3)c(=O)n2C)c(OC)c1	-10
COc1cc(OC)c(C2C(C#N)=C(N)OC3=C2C(=O)CC(C)(C)C3)cc1OC (centres undefined)	-4
COc1ccc(-c2nnc3sc(C4CCCCC4)nn23)cc1OC	-1
O=C1c2ccccc2C(=O)N1CCN1CCCCC1	2
CCCC(=O)Nc1ccc(-c2nc3cc(C)ccc3o2)cc1	18
CCCc1cc(C(=O)Nc2sc3c(c2C(=O)OCC)CCCC3)no1	26
CCOC(=O)N1CC=C2C(C#N)=C(N)C(C#N)(C#N)[C@H](c3ccc(OC(C)C)c(OCC)c3)[C@H]2C1	89*	HIV RNase H inh-2=76*
Nc1ncnc2nc(SCc3ccccc3)[nH]c12	-4
CC1(C)Cc2nc3sc4c(SCC(=O)NCc5ccco5)ncnc4c3cc2CO1	3
SMILES	HIV RNase H inh-1	others
Cc1ccc(C)n1-c1cccc(C(=O)O)c1	71*	HIV RNase H inh-2=u
COc1ccc(C(c2sc3nc(C)nn3c2O)N2CCCCC2)cc1 (centres undefined)	-3
Cc1ccc(/C=N/c2sc3c(c2C#N)CCCCC3)o1	-5
O=C(CCN1C(=O)c2ccccc2S1(=O)=O)Nc1nc2c(s1)CCCC2	-13
CNC(=O)c1cc2cccc(OC)c2oc1=O	13
CC12CC(NC(=O)N1CCc1ccccc1)c1cc(Cl)ccc1O2 (centres undefined)	-10
Nc1c(C(=O)N2CCCCC2)sc(=S)n1-c1ccccc1	97*	HIV RNase H inh-2=77*
O=C(c1cc(-c2ccco2)on1)N1CCN(C(c2ccccc2)c2ccccc2)CC1	-9
Oc1ccc(-c2nc(-c3ccc(O)c(O)c3)cs2)cc1	100*	HIV RNase H inh-2=83*
Cc1nc(N2CCCCC2)c2sc(=S)n(C)c2n1	-11
CC1CCN(C2CC(=O)N(c3ccc(Br)cc3Br)C2=O)CC1 (centres undefined)	49
CCOc1ccc(C2C(C#N)=C(N)N3C(=C2C#N)Sc2ccccc23)cc1 (centres undefined)	72*
O=c1c2ccccc2sn1-c1cc(S(=O)(=O)N2CCOCC2)ccc1N1CCOCC1	95*	HIV RNase H inh-2=61*
Cc1ccc(C2C(C#N)=C(N)SC(N)=C2C#N)o1	80*	HIV RNase H inh-2=u
Cc1cccc(-n2c(C)nc3c(cnn3-c3ccc(F)cc3)c2=O)c1	-22
CCN(CC)CCn1c2ccccc2c2nc(C)sc21	-4
CCOC(=O)C1CCN(C(c2cccc(OC)c2)c2sc3nc(C)nn3c2O)CC1 (centres undefined)	-9
O=C(CSc1nc2c([nH]c3ccccc32)c(=O)n1-c1cccc(Cl)c1)N1CCOCC1	78*	HIV RNase H inh-2=67*
O=C(Cn1cnc2c(nnn2Cc2ccc(F)cc2)c1=O)NCC1CCCO1 (centres undefined)	4
CC(C)(C)c1csc(N(CCC#N)CCC#N)n1	-11
CCCc1nnc(NC(=O)Cn2c(=O)sc3ccccc32)s1	76*	HIV RNase H inh-2=18
COC(=O)c1nnn(-c2nonc2N)c1-c1cccs1	-6
CCOC(=O)CSC1=C(C#N)C(c2ccccc2)C(C(C)=O)=C(C)N1 (centres undefined)	3
Cc1ccc2cc(CN(C(=O)c3ccco3)c3ccccc3C)c(=O)[nH]c2c1	70*	HIV RNase H inh-2=39
CCOC(=O)c1ccc(NC(=O)c2nn(CC)cc2Br)cc1	-2
SMILES	HIV RNase H inh-1	others
COc1ccc(-n2c(SCC(=O)N3CCCC3)nc3c([nH]c4ccccc43)c2=O)cc1	87*	HIV RNase H inh-2=88*
Cc1ccc(C(=O)C2=C(O)C(=O)N(CCCn3ccnc3)C2c2ccc(OC(C)C)cc2)o1 (centres undefined)	22
CCOC(=O)c1cc2sccc2n1CC(=O)N1c2ccccc2CC1C (centres undefined)	57*	HIV RNase H inh-2=u
CSc1nn(CCc2ccncc2)c(=S)s1	-27
CCc1nc(C)cc(N)c1OCc1ccccc1	-17
CC(C)(C)C1=Nn2c(nnc2-c2n[nH]c3c2CCC3)SC1	53*	HIV RNase H inh-2=35
CCOc1cc2[nH]c(=O)n(CC3CCC(C(=O)NCCC(C)C)CC3)c(=O)c2cc1OCC (centres undefined)	68*	HIV RNase H inh-2=u
CC1=C(C)C(=O)N(c2ccc(C(=O)O)cc2)C1=O	-4
COc1ccccc1C1CC(=O)NC(SCC(=O)Nc2ccccc2)=C1C#N (centres undefined)	-61
Cc1sc2nc(CN(Cc3cccs3)C(=O)C3CC3)[nH]c(=O)c2c1C	-6
CCOc1ccc(C2C(C#N)=C(N)SC(N)=C2C#N)cc1OCC	38
O=S1(=O)CCC(SCc2nc3sccn3c2Br)C1 (centres undefined)	-8
CCOc1cc2[nH]c(=O)n(CC3CCC(C(=O)NCCCOC)CC3)c(=O)c2cc1OCC (centres undefined)	0
c1csc(-c2nn3c(C4CCCCC4)nnc3s2)c1	-10
O=C(CSc1ccc2nnc(-c3ccccn3)n2n1)N1CCN(c2ccccc2)CC1	-19
c1coc(-c2nnc3sc(C4CCCCC4)nn23)c1	75*	HIV RNase H inh-2=u
CC(=O)NC12CC3CC(C)(C1)CC(NC(C)=O)(C3)C2	-4
COc1ccc(C2C(C(C)=O)=C(C)N=c3s/c(=C\c4ccco4)c(=O)n32)c(OC)c1 (centres undefined)	-1
CCOC(=O)c1sc(NC(=O)C2CCCO2)c(C(=O)OCC)c1C (centres undefined)	23
CC(=O)Nc1ccc(S(=O)(=O)N2CCN(CC(=O)NC3CCCC3)CC2)cc1	-5
N#CC1=C(N)N2C(=C(C#N)C1c1ccccc1)Sc1ccccc12 (centres undefined)	2
O=C(NC1=NCCS1)c1ccc(-c2ccc(Cl)cc2)o1	-13
CCCS(=O)(=O)N1CCN(C(=O)c2cccc(OC)c2)CC1	-10
Cc1cccc(-n2ncc3c(N4CCN(c5nc(C)cc(C)n5)CC4)ncnc32)c1	4
CN1CCN(CC#CCn2c3ccccc3c3ccccc32)CC1	-2
CCOc1ccc(CCNC(=O)C2CCCN(c3nnc(-n4cccc4)s3)C2)cc1OCC (centres undefined)	-5
CCOC(=O)c1c(NC(=O)c2nn(CC)cc2Br)sc(C)c1C	94*	HIV RNase H inh-2=1
